A selection: hits, their analogues and other compounds. The true share with any hit is near 7.4%.
M1 agonist: M1 muscarinic receptor agonism; B-score at 10 µM; AID 626; CHO-M1 cells, Fluo-4 calcium fluorescence, agonist mode; stronger effect = higher value; hit rate 3% among 64,000;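 active means fluorescence rise, raw or as B-score row- and column-corrected plate score, outside the 99.7% band of its plate's samples, either direction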
FXIIa inh mix: factor XIIa (human) inhibition, mixture screen; purified FXIIa, fluorogenic substrate, pooled mixtures; AID 684; hit rate 0.2% among 62,000; inhibition, % at 5 µM;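 further: 0% = enzyme without compound and 100% = no enzyme blank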
DAT uptake mod: human DAT dopamine uptake with cocaine, either direction. Q01959. LLC-PK1 hDAT cells, [14C]-dopamine uptake with cocaine IC80; actives deviate in either direction. B-score at 10 µM. hit rate 1.3% among 110,000;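 active means Z score or B-score, a plate-position-corrected score, falls beyond the plate's 99.7% confidence bounds, in either direction; inactive means both scores lie inside the 99.7% bounds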;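 further: scored against the spread of the other compound wells on the same plate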
FXIa inh mix: blocks human factor XIa in pooled compound mixtures. AID 680. hit rate 0.19% among 62,000. inhibition, % at 5 µM. purified FXIa, fluorogenic substrate;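 further: each value is inhibition by a whole ten-compound pool holding the compound; 0% = enzyme with no mixture and 100% = wells lacking enzyme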
Target sequence (P03951 19-387 limits assumed): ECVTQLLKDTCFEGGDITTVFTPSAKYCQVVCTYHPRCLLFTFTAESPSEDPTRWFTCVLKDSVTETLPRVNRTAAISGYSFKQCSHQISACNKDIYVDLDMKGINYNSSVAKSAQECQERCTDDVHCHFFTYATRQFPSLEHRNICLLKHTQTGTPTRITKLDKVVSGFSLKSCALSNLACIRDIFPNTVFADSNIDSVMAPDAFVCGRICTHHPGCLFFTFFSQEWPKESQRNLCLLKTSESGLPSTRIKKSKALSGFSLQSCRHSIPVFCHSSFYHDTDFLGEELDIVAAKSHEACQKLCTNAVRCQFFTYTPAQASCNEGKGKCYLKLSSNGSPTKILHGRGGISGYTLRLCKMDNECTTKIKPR
Target sequence (P03951 388-625 limits assumed): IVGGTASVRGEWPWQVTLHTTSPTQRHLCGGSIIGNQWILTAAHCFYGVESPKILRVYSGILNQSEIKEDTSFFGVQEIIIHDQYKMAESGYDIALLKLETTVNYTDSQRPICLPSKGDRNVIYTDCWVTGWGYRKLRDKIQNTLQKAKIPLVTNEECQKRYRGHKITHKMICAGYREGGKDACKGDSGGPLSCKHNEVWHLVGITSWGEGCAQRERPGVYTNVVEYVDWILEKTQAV
M1 antag: blocks the rat M1 muscarinic receptor response to acetylcholine. P08482. CHO-M1 cells, Fluo-4 calcium, ACh EC80 antagonist mode; stronger effect = lower value. B-score at 10 µM. hit rate 3.4% among 64,000;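 active means calcium fluorescence response, raw or row-and-column corrected B-score, differing from the plate sample mean either way at a set confidence level, mostly lower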
D1 allo mod: allosterically modulates the human D1 dopamine receptor. P21728. hit rate 5.9% among 58,000. B-score at 10 µM. HEK293 D1, CRE-luciferase, dopamine EC30 potentiation; actives deviate in either direction;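 active means luminescence count or its row- and column-corrected plate score outside the 99.7% band of the plate's sample wells, on either side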
Active calls of the source: *; x = not tested or not shown; ! = repeats disagree. Unless noted, no stated cut-off is given here; in the data, active means inhibition above about 20% (passing the limit was not always enough); inactive means the rest.

SMILES	M1 agonist	FXIIa inh mix	DAT uptake mod	FXIa inh mix	M1 antag	D1 allo mod
CCC1CCCCN1c1nc(-c2ccncc2)nc2ccccc12 (stereo not given)	1.2	5	-0.56	0	1.3	2.5
CCCN1CCC(=O)N([C@H](CSc2ccc(OC)cc2)Cc2ccccc2)CC1	x	x	2.5*	x	x	x
c1cncc(-c2nnc(SCCSc3nnc(-c4cccnc4)o3)o2)c1	0.94	3	x	5	-0.083	-0.55
O=c1cc(N2CCN(c3ccccc3F)CC2)[nH]c(=O)n1-c1ccc(Br)cc1	-2.6*	-2	-0.0022	2	0.35	-2.2
CCC1(C)Cc2c(sc3c2c(=O)n(C)c2nnc(SCC(=O)c4ccc(Cl)cc4)n32)CO1 (stereo not given)	-0.19	x	x	x	-0.16	x
CCOc1ccc2[nH]c(=O)c(CN(CCO)C(=O)c3ccccc3F)cc2c1	0.13	1	-0.34	2	0.016	0.064
O=C(NCCSCc1ccc(Cl)cc1Cl)c1ccc(CN2CCOCC2)cc1	x	x	3.2*	x	x	x
COc1ccc2c(c1)CCc1c(C(=O)N3CC4(C)CC3CC(C)(C)C4)noc1-2 (stereo not given)	27*	12	1.3	5	0.037	0.0069
CCOC(=O)C1CCCN(C(=O)c2cc3c(=O)n(C)c4ccccc4c3n2C)C1 (stereo not given)	2.6	2	-0.019	-13	-0.63	-0.22
O=S(=O)(c1ccccc1)c1ccccc1/C=N\O	0.13	25*	-1.4	-4	-0.022	0.27
O=C(NCCCn1ccnc1)c1ccc(Br)c(S(=O)(=O)N2CCOCC2)c1	x	x	-8.4*	x	x	x
CCCN1CCCc2cc(CN)ccc21	5.7*	5	-2.4*	2	-0.87	0.014
COc1ccccc1N(CC(=O)NCc1ccccc1)C(=O)CCC(=O)Nc1cc(C)ccn1	x	x	2.5*	x	x	x
CC(=O)NS(=O)(=O)c1ccc(NC(=O)c2ccc(Br)o2)cc1	x	x	-8.4*	x	x	x
O=S(=O)(Nc1ncnc2sc3c(c12)CCC3)c1ccc(Cl)s1	-0.37	-11	-2.4*	6	-0.64	-0.016
CCOCCN1CCN(c2c(C)c(C)nc3cc(-c4cc(OC)cc(OC)c4)nn23)CC1	4.9	10	2.5*	6	-0.86	x
Cc1c(C(=O)NCc2cccnc2)sc2nc(-c3ccccc3)cn12	-0.59	-16	x	5	-0.28	0.02
Cc1nc2ccc(NC(=O)N3CCCCC3)cc2nc1C	x	x	-0.27	x	x	x
CN(C)C=Nc1ccc2nn(-c3ccccc3)nc2c1	-1.3	1	0.069	-16	-1.2	-2.5*
COc1cc2nc(NCCCN3CCN(C)CC3)n3nc(-c4ccccc4)nc3c2cc1OC	x	x	0.57	x	x	x
CCOc1ccc(Nc2c3c(nc4ncnn24)CC(C)CC3)cc1 (stereo not given)	1.2	x	0.63	x	2.4*	0.29
CCCc1[nH]n(-c2nc3ccccc3s2)c(=O)c1C=NCCN1CCOCC1	0.12	x	0.015	x	-0.12	-0.67
O=C(c1cc(C2CC2)on1)N1CCN(c2ccc(F)cc2)CC1	0.012	8	0.37	1	0.78	-0.54
c1ccc2c(c1)CCN(c1nc3cc4c(cc3s1)OCCO4)C2	0.04	-15	0.87	5	-0.38	-6.1*
CCOC(=O)C1=C(C)N(CCCC(=O)O)C(=O)NC1c1ccccc1OS(=O)(=O)c1ccc([N+](=O)[O-])cc1 (stereo not given)	x	x	-0.07	x	x	x
SMILES	M1 agonist	FXIIa inh mix	DAT uptake mod	FXIa inh mix	M1 antag	D1 allo mod
Cc1nc(NC2=NCN(Cc3ccccc3)CN2)nc2ccccc12	4.5*	5	x	1	0.7	-0.17
CCN(CC)S(=O)(=O)c1ccc(C(=O)NCc2ccc(C)cc2)cc1	x	x	0.11	x	x	x
CC(=O)Nc1ccc(S(=O)(=O)NC2=NCN(CCOC(=O)c3ccccc3)CN2)cc1	-0.75	6	-0.0031	4	0.32	-5.2*
CCOC(=O)c1c(N)nn(C(=O)C(C)(C)C)c1-c1ccccc1	-0.038	1	-0.32	3	-0.39	1.5
Fc1cccc2sc(Nc3nnc(-c4ccco4)o3)nc12	0.29	6	-0.0094	-5	-0.48	-2.7*
CCOC(=O)N1CCN(S(=O)(=O)c2cc(Br)cnc2N)CC1	x	6	-0.58	10	x	-3.3*
COC(=O)CCCC[C@H]1SC[C@H]2NC(=O)N[C@]21O	-0.23	-2	-0.26	5	0.35	x
Cc1cc(C)n(-c2nc(NCC(C)O)c3c4c(sc3n2)COC(C)(C)C4)n1 (stereo not given)	x	x	1.7	x	x	x
Cc1cc(F)ccc1NCc1ccncc1	-0.2	5	-0.036	-2	-0.33	x
O=C1CC(c2ccco2)CC(O)=C1C=Nc1cc(Cl)ccc1O (stereo not given)	4.2	x	-8.5*	x	0.62	x
Cn1c(/N=C/c2ccc3c(c2)OCO3)nc2ccccc21	-0.24	1	-0.035	10	0.33	-0.3
COc1ccc(CCNC(=O)c2[nH]c(C)c(C(C)=O)c2C)cc1	x	x	-0.16	x	x	x
Cc1ccc(NC(=O)NC2=N/C(=C(/C#N)C(=O)N3CCCC3)c3ccccc32)cc1	1.7	8	0.2	4	0.24	-3.8*
Nc1ccc(C(=O)OCCCc2nc3ccccc3[nH]2)cc1	0.32	20	0.51	9	0.86*	-0.67
O=C(NC1CCN(S(=O)(=O)c2ccccc2)CC1)C1CCCCC1	x	x	-0.16	x	x	x
Cc1cc2ccccc2n1CCNC(=O)c1ccc(S(=O)(=O)N2CCCCC2)cc1	x	x	2.5*	x	x	x
COc1ccc(-c2cc(C(F)(F)F)nc(N3CCN(C)CC3)n2)cc1	x	7	-0.031	1	x	0.072
O=S(=O)(c1ccccc1)N1CCC(N2CCN(c3ccccc3)CC2)CC1	-0.61	x	x	x	0.86	x
Cc1ccc(/C=N/n2nnnc2N)cc1[N+](=O)[O-]	x	x	-8.9*	x	x	x
O=P(OC1CCCCC1)(OC1CCCCC1)C(O)c1ccccc1 (stereo not given)	x	x	0.11	x	x	x
CC(C)CCNC(=O)Cn1c(NCCC(C)C)nc2c1c(=O)n(C)c(=O)n2C	-1.3	4	-0.28	8	1.3*	-0.0042
N#Cc1nc(COc2ccccc2)oc1NCCN1CCOCC1	0.65	9	0.4	7	0.086	-1.1
COc1cccc(C2(O)CCN(C(=O)C3CCC3)CC2)c1	-0.32	-4	0.032	3	-0.23	-0.28
O=C(Nc1ccc2nsnc2c1)c1ccc2c(c1)OCO2	0.27	16	0.01	2	0.62	-4*
Cc1cc(NC(=O)CSc2nc3ccsc3c(=O)n2Cc2ccccn2)n[nH]1	0.098	1	-0.17	0	0.91	0.43
COc1cccc(C(c2nnnn2CCc2ccccc2)N2CCN(c3ccccc3)CC2)c1OC (stereo not given)	-0.023	3	-0.2	6	-0.024	0.066
CCOC(=O)c1ccc(NC(=O)C(CC)(CC)C(=O)OCC)cc1	-0.057	50*	1.8	1	-0.76	0.44
CS(=O)(=O)N1c2ccccc2[C@@]2(Br)C[C@H]3C(=O)N[C@@H](Cc4ccccc4)C(=O)N3[C@@H]12	x	x	0.22	x	x	x
N#CC1=C(N)C(C#N)(C#N)[C@H](c2ccncc2)[C@H]2CN(C(=O)OCc3ccccc3)CC=C12	-0.7	-5	2.8*	8	0.45	x
COc1ccc(CCN(C(=O)C(F)(F)F)C(C(=O)NC2CCCC2)c2cccs2)cc1OC (stereo not given)	x	x	0.51	x	x	x

From PubChem
